According to PubChem BioAssay (NCI):
Compounds without any hit were thinned out: in the full panel of roughly 83,000, 20% have a hit.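 Cell lines were cultured in 96-well plates, exposed to a single compound concentration, and assessed for percent growth 48 hours later.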 A number with no mark means an inactive call. Active and inactive are the calls of the source. How the source made its calls: active means growth percent below 10; inactive means the rest.

How the values were obtained:
Assay in all cases: NCI-60 one-dose screen, 48 h (100 = growth as untreated, 0 = no growth, -100 = all killed)
Conditions in all cases: 10 µM unless noted
SK-MEL-2 melanoma = system: SK-MEL-2 melanoma
EKVX NSCLC = system: EKVX NSCLC
SN12C renal = system: SN12C renal
UO-31 renal = system: UO-31 renal
TK-10 renal = system: TK-10 renal
ACHN renal = system: ACHN renal
CAKI-1 renal = system: CAKI-1 renal
CCRF-CEM leukemia = system: CCRF-CEM leukemia
MOLT-4 leukemia = system: MOLT-4 leukemia
SR leukemia = system: SR leukemia
RPMI-8226 leukemia = system: RPMI-8226 leukemia
OVCAR-8 ovarian = system: OVCAR-8 ovarian
OVCAR-5 ovarian = system: OVCAR-5 ovarian
OVCAR-4 ovarian = system: OVCAR-4 ovarian
SK-OV-3 ovarian = system: SK-OV-3 ovarian
IGROV1 ovarian = system: IGROV1 ovarian
OVCAR-3 ovarian = system: OVCAR-3 ovarian
HS 578T breast = system: HS 578T breast
NCI/ADR-RES ovarian = system: NCI/ADR-RES ovarian
A498 renal = system: A498 renal

SMILES | growth (SK-MEL-2 melanoma) | growth (EKVX NSCLC) [%] | growth (SN12C renal) [%] | growth (UO-31 renal) [%] | growth (TK-10 renal) | growth (ACHN renal) | growth (CAKI-1 renal) | growth (CCRF-CEM leukemia) | growth (MOLT-4 leukemia) | growth (SR leukemia) | growth (RPMI-8226 leukemia) | growth (OVCAR-8 ovarian) | growth (OVCAR-5 ovarian) [%] | growth (OVCAR-4 ovarian) | growth (SK-OV-3 ovarian) [%] | growth (IGROV1 ovarian) | growth (OVCAR-3 ovarian) | growth (HS 578T breast) [%] | growth (NCI/ADR-RES ovarian) [%] | growth (A498 renal) [%]
Cc1nc2c3c(ncn2n1)Oc1c(c(=O)[nH]c2ccccc12)C3c1ccc(Cl)cc1 (configuration not stated) | 101% | 86.6 | 97 | 64.5 | 105% | 96.1% | 83.8% | 96.5% | 101% | 100% | 86.2% | 97.3% | 101 | 97% | 116 | 89.3% | 99.2% | 99.7 | 94.7 | 
Cc1ccc2ccccc2c1C[n+]1ccccc1 | 111% | 58.2 | 98.4 | 84 | 88.4% | 106% | 92.8% |  |  |  | 80.9% | 91.7% | 116 | 91.5% | 100 | 101% | 102% | 95.1 | 104 | 79.3
COc1ccc(-c2cn(-c3cccc(C(=O)/C=C/c4cc(OC)c(OC)c(OC)c4)c3)c(=O)[nH]2)cc1OC | 75.3% | 98 | 78.1 | 68.3 | 96.1% | 81.8% | 96% | 34.3% | 70.4% | 6.01% (active) | 6.95% (active) | 64.9% | 93.6 | 85.7% | 82.7 |  | 98.2% | 87.9 | 90.7 | 
CN1C(=O)N(C)C2C1NN=c1s/c(=C\C=C\c3ccccc3)c(=O)n12 (configuration not stated) | 61.6% | 69.9 | 83.5 | 70.3 | 80% | 63.8% | 46.1% | 53.8% | 65.2% | 24.3% | 84.9% | 79.7% | 85.9 | 81.9% | 65.7 | 50.7% | 12% | 59.6 | 36.4 | 
CCN1C(=O)N(CC)C2C1NN=c1s/c(=C\c3cccnc3)c(=O)n12 (configuration not stated) | 51.5% | 45.5 | 45.2 | 46.8 | 80.7% | 42.9% | 47.5% | 14.1% | 26.5% | 15.1% | 47.5% | 35.8% | 42.1 | 44.1% | 42.7 | 30.7% | -22.9% (active) | 19.7 | 16.2 | 
CN1C(=O)N(C)C2C1NN=c1s/c(=C\c3cccnc3)c(=O)n12 (configuration not stated) | 97.3% | 89.6 | 93.5 | 66.5 | 109% | 92.3% | 57.6% | 79.8% | 88.7% | 27.3% | 95.4% | 93.2% | 93 | 93.6% | 85 | 80.8% | 65.6% | 84.8 | 78.5 | 
N#Cc1c(-c2ccccc2)cc(-c2ccccc2)n(CC(=O)NO)c1=O | 34.5% | 41.7 | 47.8 | 25.2 | 73.1% | 43.3% | 20.8% | -19.2% (active) | -5.67% (active) | 2.74% (active) | 23.2% | 67.7% | 69.3 | 50.6% | 107 | -61.4% (active) | 30% | 39.4 | 11.5 | 
O=C1c2c(Cl)c(Cl)c(Cl)c(Cl)c2C(=O)C2(Cl)CC=CCC12Cl (configuration not stated) | -49.4% (active) | 98.7 | 24.4 | 17.9 | -92.5% (active) | -81% (active) | -15.1% (active) |  |  |  | -32.2% (active) | -34.9% (active) | 95.7 | -59.1% (active) | 105 | -58.7% (active) | -93.5% (active) | 46.7 | 32.7 | 104
